PubChem BioAssay AID624331 (National Center for Advancing Translational Sciences (NCATS), 2012)
Records with an inconclusive call do not appear. The source made the active and inactive calls. Calls come from the whole dose curve; as a rule, active = well fitted activation curve with a large enough effect; inconclusive = small, poorly fitted or top-dose-only effect; inactive = no such curve, though single readings can be large or run the other way.

Test: qHTS assay for re-activators of p53 using a Luc reporter: Hit Validation with no p53 Expressed; note: 0% is about no effect
Conditions: p53-null cells, luciferase reporter counter-screen; series mostly up to 46.1 µM; activity change, positive = activation: at the top concentration
In short: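 Counter-screen of primary hits in a cell line not transfected with p53, in Opti-MEM with 10% FBS; compounds at several concentrations (10 mM stock, 1:5; top 46.1 µM in well), 24 h at 37 deg C, 5% CO2. Luminescence read after 10 min with Amplite reagent.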
In the case of Cc1cnc(C(=O)OCC(=O)c2csc(N3CCCCC3)n2)cn1, the “activity change, positive = activation” value is reported as 19.9% (inactive).
In the case of COc1ccc2c(c1OC)C(=O)OC2Nc1nc(-c2cc3ccccc3oc2=O)cs1 (stereo unspecified), the “activity change, positive = activation” value is reported as 12.4% (inactive).
In the case of O=C(Nc1ccc(Cl)cc1C(F)(F)F)c1ccccc1, the “activity change, positive = activation” value is reported as -19.7% (inactive).
For C#CCn1c(=NC(=O)c2cccs2)sc2cccc(OCC)c21, the “activity change, positive = activation” value was -22.2% (inactive).
In the case of COCCn1c(SCC(=O)Nc2ccc(N3CCOCC3)cc2)nc2ccccc21, the “activity change, positive = activation” value is reported as -13.8% (inactive).
In the case of COc1ccccc1NC(CC(=O)c1ccccc1)C(=O)OCC(=O)c1ccc(C)c(C)c1 (stereo unspecified), the “activity change, positive = activation” value is reported as 61.6% (inactive).
For O=c1c2ccccc2oc2nc(-c3ccco3)n(-c3ccccc3)c(=O)c12, the “activity change, positive = activation” value was -16.3% (inactive).
For C=CCn1c(SC(F)F)nc2scc(-c3ccco3)c2c1=O, the “activity change, positive = activation” value was 87.2% (inactive).
In the case of O=C(Nc1cccnc1)c1ccc([N+](=O)[O-])s1, the “activity change, positive = activation” value is reported as -52.7% (inactive).
In the case of Cc1cccc(NC2SC(=O)N(c3ccccc3)C2=O)c1 (stereo unspecified), the “activity change, positive = activation” value is reported as -20.2% (inactive).
In the case of O=C(O)CCCC(=O)NCCc1ccncc1, the “activity change, positive = activation” value is reported as 18.6% (inactive).
With Clc1ccc(OCc2nc(-c3ccccn3)no2)c(Br)c1 the “activity change, positive = activation” value was 76.4% (inactive).
In the case of COc1ccc(-n2cnc3cc(C(=O)N4CCOCC4)ccc32)cc1, the “activity change, positive = activation” value is reported as 34.4% (inactive).
For COc1cc(OC)cc(C(=O)NNC(=O)c2ccccn2)c1, the “activity change, positive = activation” value was -11.2% (inactive).
In the case of COc1cccc(NC(=O)CSC2=C(C#N)C(c3ccco3)C3=C(CCCC3=O)N2)c1 (stereo unspecified), the “activity change, positive = activation” value is reported as -26.5% (inactive).
With O=C(NNC(=O)c1cccnc1SCc1cccc([N+](=O)[O-])c1)c1ccccn1 the “activity change, positive = activation” value was -3.99% (inactive).
With CCCCn1c(SCC(=O)N2CCCC2=O)nc2cc(S(N)(=O)=O)ccc21 the “activity change, positive = activation” value was -34.7% (inactive).
For COc1ccc2c(c1)CCC/C2=N\NC(=O)c1ccoc1C, the “activity change, positive = activation” value was -0.779% (inactive).
With O=[N+]([O-])c1ccc(/C=N/NC(=S)Nc2ccccc2F)o1 the “activity change, positive = activation” value was -5.46% (inactive).
With COc1ccc(-n2nc([N+](=O)[O-])c(=NCc3ccco3)n2O)cc1 the “activity change, positive = activation” value was 7.46% (inactive).
With Cn1ncc([N+](=O)[O-])c1C(=O)Nc1ccc(C2CCCCC2)cc1 the “activity change, positive = activation” value was 2.99% (inactive).
